This is an account of results in PubChem BioAssay AID588405 (Sanford-Burnham Center for Chemical Genomics, 2011).

Out of some 360,000 compounds screened, about 6,200 (1.7%) were called active. This excerpt belongs to a sample that is enriched for actives. Values without a mark were called inactive.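 How the source made its calls: active means inhibition of at least 50% at 20 µM; inactive means the rest.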

The nature of the assay: Peg3 promoter-driven luciferase inhibitors, primary screen, cell-based, HeLa, luciferase luminescence (AID 588405). As to conditions: HeLa PEG-Prom luciferase reporter, overnight, at 20 µM, active compounds read high. On the technique in general: Reporter assays use an easily measured gene product as a stand-in for the process of interest.
By inhibition is commonly meant the drop in the measured response relative to a control, in per cent. Regarding `Cc1csc(NC(=O)CSc2nc(=O)n(CCCN(C)C)c3c2CCC3)n1`, the inhibition is 4.74%.

As to `O=[N+]([O-])/C(N=Nc1ccccc1)=N\Nc1ccccc1`, the inhibition was -2.71%.

`CC(=O)Nc1ccc(Nc2c3ccccc3nc3ccccc23)cc1`: the inhibition was 106% (active).

Turning to `CC1(C(=O)NS(=O)(=O)c2ccccc2)CCN1C(=O)C1CCCCC1` (configuration not stated), the inhibition was -0.02%.

On to `CNC(=O)C1CC(=O)N(c2ccc(OCC(=O)Nc3ccccc3C)cc2)C1` (configuration not stated), for which the inhibition is -61.3%.

With `CC(=NNC(=S)N1CCCCCC1)c1ccccn1`, the inhibition is -62.9%.

Consider `CN(C)c1ccc(C2N(C)C(=O)c3ccccc3N2C)cc1` (configuration not stated), for which the inhibition was 17.6%.

In the case of `CCCC1=Nc2cc(C(=O)NCCN3CCCC3)ccc2Sc2ccccc21`, the inhibition was 16.7%.

For `CCOC(=O)/C=C/C(=O)OCC(=O)NC(c1ccccc1)c1ccccc1`, the inhibition was 66.3% (active).

For the compound `COc1ccc(NC(=O)c2cc(=O)[nH]c3ccccc23)cc1S(=O)(=O)N1CCOCC1`, the inhibition is -0.23%.

On to `S=C(NN=Cc1ccccn1)Nc1ccccn1`, for which the inhibition was -79.6%.

`CC1(C(=O)NS(=O)(=O)c2cccc(OC(F)F)c2)CCN1C(=O)C1CC1` (configuration not stated): the inhibition was -2.21%.

For `Cc1ccc(C)c(C(O)c2ncc(-c3cccc4ccccc34)[nH]2)c1` (configuration not stated), the inhibition was 17.3%.

On to `O=C(NCc1cccnc1)c1cc(C2CCCCN2C(=O)CCc2ccccc2)on1` (configuration not stated), for which the inhibition is -5.2%.

Turning to `Fc1ccccc1COc1ccccc1CNCc1ccncc1`, the inhibition was 18.9%.

On to `CNC(=O)NC(=O)C(OC(=O)c1cccc(S(=O)(=O)N2CCCCC2)c1)c1ccccc1` (configuration not stated), for which the inhibition was 8.72%.

For the compound `Cc1ccc2nc(-c3ccccc3)c(CC3CCCCC3)n2c1`, the inhibition is -146%.

Turning to `O=C(CSc1nc2cccc(F)c2c(=O)n1-c1ccccc1)Nc1ccc2c(c1)CCC2`, the inhibition was 2.19%.

As to `Cc1ccc2c(C(=O)CN3CCCC3)c(C)[nH]c2c1`, the inhibition is 7.2%.

As to `CSc1nc(N)c(C#N)c(-c2ccccc2Cl)c1C#N`, the inhibition is 53.6% (active).

Regarding `Cc1ccc(F)c(S(=O)(=O)NC(=O)C2(C)CCN2C(=O)c2ccco2)c1` (configuration not stated), the inhibition was -1.32%.

With `COc1ccc(C2=NN(C(=O)CCC(=O)O)C(c3cccs3)C2)cc1OC` (configuration not stated), the inhibition was 9.5%.

Take `C=C(C)Cn1c(N2CCCC2)nc2c1c(=O)[nH]c(=O)n2C`: the inhibition was -3.39%.

For `COCc1c(C(=O)N/N=C\c2cccnc2)nnn1-c1nonc1N`, the inhibition is 10.8%.

Consider `CCCc1nc2c3ccccc3ccn2c1Cc1ccccc1C(F)(F)F`, for which the inhibition was -16%.

For the compound `COc1ccc(OCC(O)CNCCNc2nccc(C(F)(F)F)n2)cc1` (configuration not stated), the inhibition is 1.34%.

Regarding `OC[C@@H]1CN(Cc2ccc(-c3ccccc3)cc2)C[C@H](n2cnc3c(NC4CCCC4)ncnc32)O1`, the inhibition was 19.6%.

Turning to `c1ccc(C[C@H]2CNCCN2CCC23CC4CC(CC(C4)C2)C3)cc1`, the inhibition was 96.8% (active).

Regarding `COc1cccc(-c2cc(NC(C)=O)c3ncc(-c4cccc(C(C)=O)c4)n3c2)c1`, the inhibition is -9.41%.

For `COc1cc(F)ccc1-c1cc(C(=O)NCC2CCCCC2)[nH]n1`, the inhibition is -33.4%.

As for `O=C(COC(=O)CNC(=O)c1ccco1)Nc1ccc(F)cc1`, the inhibition is 8.45%.

As for `NC(=O)CC[C@@H]1NC(=O)[C@H](CO)NC(=O)c2cc([N+](=O)[O-])cc(I)c2NCC[C@@H](C(N)=O)NC1=O`, the inhibition was 4.02%.

Take `CCN(CC)CCCNC(=O)Cn1cnc2sc(C)c(S(=O)(=O)N3CCN(c4ncccn4)CC3)c2c1=O`: the inhibition is -7.38%.

As to `O=C(NCc1cccnc1)c1ccc2nc([C@@H]3O[C@H](CO)[C@H](O)[C@H](O)[C@H]3O)[nH]c2c1`, the inhibition was 15.8%.

As for `CCCC[C@@H]1CN=C(N)N1CCCC`, the inhibition is 6.54%.

Consider `COCc1cc(=O)n2[nH]c(C)c(-c3ccccc3)c2n1`, for which the inhibition is 2.19%.

Take `Cc1cc(C)n(CC(O)COc2ccc(C(C)(C)C)cc2)n1` (configuration not stated): the inhibition is -28.6%.

In the case of `Cc1cnc(C(=O)OCC(=O)Nc2ccc(Cl)cc2Cl)cn1`, the inhibition was -12%.

For `CC1(C(=O)O)CCCN(C(=O)/C=C/c2ccccc2)C1` (configuration not stated), the inhibition was 5.91%.

Regarding `COC(=O)c1ccc(COc2ccc(/C=C/C(=O)c3ccc(OC)c(CSCC(=O)O)c3)cc2OC)cc1`, the inhibition was -5.11%.

For the compound `CCn1cc(CN2CCC(C(=O)Nc3cccc(-c4cccc(Cl)c4)c3)CC2)cn1`, the inhibition was 54.4% (active).

Regarding `CCCNC(=O)c1cc(C2CCCCN2S(=O)(=O)c2ccc(C#N)cc2)on1` (configuration not stated), the inhibition is -6.28%.

On to `CC(=O)c1cccc(-c2cnc3c(NC=O)cc(-c4cccc(C(=O)N(C)C)c4)cn23)c1`, for which the inhibition was 33.8%.

Take `CCOc1ccc2nc(NC(=O)c3cc([N+](=O)[O-])ccc3N3CCOCC3)sc2c1`: the inhibition was 61.8% (active).

Turning to `CCOc1ccc2nc(N(CCCN(C)C)C(=O)c3ccc(C(=O)c4ccccc4)cc3)sc2c1`, the inhibition was 105% (active).

Regarding `CN1OC[C@@H]2CN(C(=O)c3cccc4ccccc34)[C@H](c3ccc(N4CCCCC4)cc3)C[C@@H]21`, the inhibition is 1%.

On to `COc1ccc(OC)c(S(=O)(=O)N2CCCC(C(=O)NCCc3ccccc3)C2)c1` (configuration not stated), for which the inhibition is 5.79%.

As to `Cn1c(=O)c2c(-c3cccc(Br)c3)c(C#N)c(N)nc2n(C)c1=O`, the inhibition was 7.56%.

`CCN(C(=O)CN1C(=O)/C(=C/c2ccc(F)cc2)SC1=S)C1CCS(=O)(=O)C1` (configuration not stated): the inhibition was -2.93%.

`O=C(/C=C/Sc1ncn[nH]1)c1ccc(Cl)cc1`: the inhibition was 100% (active).

Take `O=C(CSc1nc(=O)n2ccccc2n1)Nc1ccc2c(c1)OCCO2`: the inhibition was -14.4%.

On to `CCN1CCC2(CC1)N=C(c1ccc(F)cc1)C(=S)N2C(=O)c1ccc(C)cc1`, for which the inhibition is 90% (active).

As for `CCCc1cc(=O)n2[nH]c(C)c(-c3ccc(Cl)cc3)c2n1`, the inhibition is 61.5% (active).

For the compound `O=C(Nc1ccccc1)c1nnsc1S(=O)(=O)c1ccc(Cl)cc1`, the inhibition was 67.4% (active).

Turning to `Clc1ccc(-c2cc(-c3ccccn3)on2)c(Cl)c1`, the inhibition is -90.8%.

Take `COc1ccc(-c2oc3ncn(Cc4ccco4)c(=N)c3c2-c2ccc(OC)cc2)cc1`: the inhibition was 9.27%.

`CCOC(=O)[C@H]1Nc2ccc(Cl)cc2[C@@H]2[C@H]1C1CC(c3ccccc31)N2C(=O)OCc1ccccc1` (some centres not stated): the inhibition was 26.4%.

In the case of `O=C(NCc1ccncc1)C1CCN(C(=O)c2cccc(Cl)c2)CC1`, the inhibition was 0.12%.

For `CCc1nc2ccc(C(=O)NCc3ccc(OC)cc3)cn2c1N(CC)Cc1cccc(Br)c1`, the inhibition was 19.4%.

Regarding `CN1CCN(C2Cc3ccc(Cl)cc3Sc3ccc(F)cc32)CC1` (configuration not stated), the inhibition was 76% (active).

As for `Cc1cc(C)cc(Oc2nc3c(C)cccn3c(=O)c2/C=C(\C#N)C(=O)NC2CCS(=O)(=O)C2)c1` (configuration not stated), the inhibition is 61.6% (active).

As to `CCCc1ccc(C(=O)COC(=O)CN2C(=O)NC3(CCCCC3C)C2=O)cc1` (configuration not stated), the inhibition is -7.49%.

As to `CC1(C(=O)NS(=O)(=O)c2cccc(F)c2)CCN1C(=O)Cc1cc(F)ccc1F` (configuration not stated), the inhibition was 7.15%.

In the case of `COc1ccc(CC(N)c2csc(NC(=O)NC(c3ccccc3)c3ccccc3)n2)cc1` (configuration not stated), the inhibition is 96.6% (active).

For the compound `O=C(Nc1ccc(S(=O)(=O)N2CCOCC2)cc1)C1CCN(S(=O)(=O)c2ccc(Cl)cc2)CC1`, the inhibition was 20.9%.

`COc1ccccc1-n1nnnc1S(=O)(=O)Cc1ccc(Cl)cc1`: the inhibition was 108% (active).

In the case of `Cc1cc(C(C)(C)C)cc(C)c1N`, the inhibition was 6.32%.

As for `CCOC(=O)C1(CCOc2ccccc2)CCN(Cc2ccc(C#CCCO)cc2)CC1`, the inhibition is 15.7%.

Turning to `N#CCSc1nc(-c2ccccc2)nc2ccc(F)cc12`, the inhibition was 16.9%.

As to `COc1cccc(C(O)c2ncc(-c3ccc4ccccc4c3)[nH]2)c1` (configuration not stated), the inhibition was -68.4%.

Take `COc1cc(/C=C/C2=CC(C)(C)NC(=S)N2)cc(OC)c1OC`: the inhibition was 4.8%.

For `O=C(Nc1cccnc1)c1ccc(Cl)cc1[N+](=O)[O-]`, the inhibition is -0.43%.

For the compound `COc1cc(C=C(OC(C)=O)c2ccc3c(c2)OCO3)cc(OC)c1OC`, the inhibition was 7.01%.

In the case of `CC(C)(C)C(=O)N(Cc1ccccc1)c1ccccn1`, the inhibition was -2.77%.

With `O=C(/C=C/c1ccc(Cl)cc1)Nc1ccc(Br)cn1`, the inhibition was -33.7%.

On to `Cc1ccc(Cn2c(C)c(C(=O)NCc3ccccc3C(F)(F)F)sc2=O)cc1`, for which the inhibition was 18.5%.

Turning to `CCc1nc2c(OCc3ccc(Cl)cc3Cl)cccn2c1N(C)C(=O)C(C)C`, the inhibition was 14.2%.

With `O=C(NCc1ccc2c(c1)OCO2)c1cc([N+](=O)[O-])ccc1N1CCOCC1`, the inhibition was 17.4%.

With `CCCCNc1c(-c2cccc(Sc3ccc(OC)cc3)c2)nc2ccccn12`, the inhibition is 92.9% (active).

With `CCCCNC(=O)C(C)N(CCN(C)C)C(=O)CCCN1C(=O)NC(c2ccc(Cl)cc2)C(C(=O)OCc2ccccc2)=C1C` (configuration not stated), the inhibition is 92.9% (active).

Take `Cc1nc2c(OCc3ccc(Cl)cc3)cccn2c1N(C)Cc1cccs1`: the inhibition was 6.73%.

As for `COc1ccc(S(=O)(=O)NC(=O)C2(C)CCN2C(=O)c2ccccc2CCc2ccccc2)cc1` (configuration not stated), the inhibition is -1.34%.

Regarding `CCc1nc2c(OCC(=O)C(C)(C)C)cccn2c1N(C)C(=O)c1ccccc1F`, the inhibition is -3.25%.

For the compound `CCC1CCCCN1CCCNC(=O)c1cc2c(Cl)nc3ccccc3c2s1` (configuration not stated), the inhibition is 100% (active).

`C/C(=N\NC(=O)Cc1ccc(Cl)cc1)c1ccccn1`: the inhibition is 104% (active).

For the compound `Cc1cccc(-c2cnc(C(O)c3cc(C)cc(C)c3)[nH]2)c1` (configuration not stated), the inhibition is 15.8%.

With `CC(=O)Nc1cc(-c2cccc(CO)c2)cn2c(-c3cccc(C(F)(F)F)c3)cnc12`, the inhibition was 19.9%.
